Measurements reported in PubChem BioAssay (NCI).
This is part of a sample that, as a whole, favours compounds with a hit. Of some 79,000 tested, about 15% had one in any assay. The source made the active and inactive calls. Rule as the data show it: active = growth inhibition above about 70%; inactive = the rest.

Key:
[1] = NCI Yeast Anticancer Drug Screen. Data for the rad52 strain (AID 147);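 also: 0% = growth of vehicle-treated control cultures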; conditions: S. cerevisiae rad52 mutant growth inhibition, hits give high values
In short: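 Yeast strain carrying a DNA damage repair alteration was exposed to test compounds. Growth inhibition was measured relative to vehicle-treated controls.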

[2] = NCI Yeast Anticancer Drug Screen. Data for the wt1 strain (AID 149);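 also: 0% = growth of vehicle-treated wt1 cultures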; conditions: S. cerevisiae wt1 strain (SPY 50644) growth inhibition, hits give high values
In short: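 The wt1 strain was treated with compounds, and growth was compared with vehicle-treated cultures to give inhibition.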

[3] = NCI Yeast Anticancer Drug Screen. Data for the rad50EPP+ strain (AID 151);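 also: 0% = growth of vehicle-treated control cultures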; conditions: S. cerevisiae rad50 mutant strain, hits give high values
In short: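 Yeast strain carrying rad50 alteration (rad50EPP+) exposed to compounds; growth inhibition measured relative to vehicle-treated controls.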

[4] = NCI Yeast Anticancer Drug Screen. Data for the mgt1 strain (AID 153); conditions: S. cerevisiae mgt1 mutant growth inhibition, hits give high values
In short: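 Yeast mgt1 strain (DNA repair/cell-cycle alteration panel) exposed to compounds; growth inhibition measured relative to vehicle-treated controls.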

[5] = NCI Yeast Anticancer Drug Screen. Data for the rad50 strain (AID 155);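 also: 0% = growth of vehicle-only cultures of the same strain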; conditions: S. cerevisiae rad50 strain growth inhibition, hits give high values
In short: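 Cells are treated with compound, grown, and their growth is then scored against vehicle-only cultures of the same repair-deficient yeast strain.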

[6] = NCI Yeast Anticancer Drug Screen. Data for the mec2-1 strain (AID 157); conditions: S. cerevisiae mec2-1 strain, hits give high values
In short: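 mec2-1 yeast strain, carrying an alteration in DNA damage repair or cell cycle control, was exposed to compounds; growth inhibition was measured relative to vehicle-treated controls.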

[7] = NCI Yeast Anticancer Drug Screen. Data for the rad14 strain (AID 159);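 also: 0% = growth of vehicle-treated control cultures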; conditions: S. cerevisiae rad14 strain growth inhibition, hits give high values
In short: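 Readout: yeast growth inhibition, referenced to vehicle-only cultures. Strain bears a defined alteration in DNA damage repair.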

[8] = NCI Yeast Anticancer Drug Screen. Data for the sgs1 mgt1 strain (AID 161);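 also: 0% = growth of cultures given vehicle only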; conditions: S. cerevisiae sgs1 mgt1 strain, hits give high values
In short: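 Growth of a repair-deficient yeast mutant was monitored after compound treatment and expressed as inhibition relative to vehicle-treated cultures.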

[9] = NCI Yeast Anticancer Drug Screen. Data for the CLN2oe strain (AID 163);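 also: 0% = growth of vehicle-only control cultures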; conditions: S. cerevisiae CLN2oe strain, hits give high values
In short: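 Yeast cells carrying a defined cell-cycle control alteration were exposed to test compounds. Growth inhibition was scored against vehicle-treated control cultures.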

[10] = NCI Yeast Anticancer Drug Screen. Data for the cln2 rad14 strain (AID 165);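 also: 0% = growth equal to vehicle treated cultures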; conditions: S. cerevisiae cln2 rad14 strain, hits give high values
In short: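 Yeast carrying cln2 and rad14 alterations (cell cycle control and DNA damage repair) were exposed to compounds. Growth inhibition was measured against vehicle-treated controls.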

[11] = NCI Yeast Anticancer Drug Screen. Data for the bub3 strain (AID 167); conditions: S. cerevisiae bub3 mutant strain, hits give high values
In short: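 Part of a panel of yeast mutants defective in DNA damage repair or cell cycle regulation. Each strain is grown with compound, and inhibition is calculated relative to solvent-treated cultures.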

[12] = NCI Yeast Anticancer Drug Screen. Data for the wt2 strain (AID 169);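 also: 0% = growth of vehicle-treated yeast cultures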; conditions: S. cerevisiae wt2 strain growth inhibition, hits give high values
In short: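 Yeast cells were exposed to test compounds, and growth inhibition was measured relative to vehicle-treated controls.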

[13] = NCI Yeast Anticancer Drug Screen. Data for the mlh1 strain (AID 171);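 also: 0% = growth of vehicle-treated control cultures of the same strain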; conditions: S. cerevisiae mlh1 strain growth inhibition, hits give high values
In short: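 Yeast carrying a defined genetic alteration in DNA damage repair or cell cycle control were exposed to test compounds. Growth inhibition was measured relative to vehicle-treated controls.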

[14] = NCI Yeast Anticancer Drug Screen. Data for the sgs1 strain (AID 173);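 also: 0% = growth of vehicle-only control cultures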; conditions: S. cerevisiae sgs1 mutant, hits give high values
In short: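 Yeast mutant strains carrying defined defects in DNA damage repair or cell cycle control were exposed to test compounds. Growth inhibition was scored against vehicle-treated controls.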

[15] = NCI Yeast Anticancer Drug Screen. Data for the mlh1 rad18 strain (AID 175); conditions: S. cerevisiae mlh1 rad18 strain growth inhibition, hits give high values
In short: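 Growth inhibition of the yeast strain was measured after compound exposure and expressed relative to vehicle-treated controls. The strain carries defined defects in DNA damage repair.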

[16] = NCI Yeast Anticancer Drug Screen. Data for the rad18 strain (AID 177); conditions: S. cerevisiae rad18 mutant growth inhibition, hits give high values
In short: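 Yeast carrying a defined DNA damage repair alteration were exposed to compounds. Growth inhibition was expressed relative to vehicle-treated controls.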

[17] = at 5.0 µM (retest, dose inferred, filed as 0.5)
[18] = at 50.0 µM (retest, dose inferred, filed as 5.0)

Measured: growth inhibition

CCCC/C=C1\CCC(CN2CCCC2)C1=O (stereo unspecified)
inactive: [1]; at 1.2 µM -18% | [1]; at 3.7 µM -24% | [1]; at 11.0 µM -10% | [1]; at 33.0 µM 17% | [2]; at 1.2 µM -10% | [2]; at 3.7 µM -17% | [2]; at 11.0 µM 9% | [2]; at 33.0 µM 16% | [2]; at 100.0 µM 26% | [3]; at 1.2 µM -4% | [3]; at 3.7 µM -6% | [3]; at 11.0 µM -8% | [3]; at 33.0 µM 10% | [4]; at 1.2 µM 21% | [4]; at 3.7 µM 21% | [4]; at 11.0 µM 39% | [4]; at 33.0 µM 62% | [5]; at 1.2 µM 7% | [5]; at 3.7 µM 25% | [5]; [17] 40% | [5]; at 11.0 µM 20% | [5]; at 33.0 µM 40% | [5]; [18] 44% | [6]; at 1.2 µM 0% | [6]; at 3.7 µM 7% | [6]; [17] 4% | [6]; at 11.0 µM 27% | [6]; at 33.0 µM 23% | [6]; [18] 35% | [6]; at 50.0 µM 59.2% | [7]; at 1.2 µM 28% | [7]; at 3.7 µM 44% | [7]; at 11.0 µM 66% | [8]; [17] 18% | [8]; [18] 51% | [9]; at 1.2 µM 28% | [9]; at 3.7 µM 48% | [9]; at 11.0 µM 49% | [10]; [17] 39% | [10]; [18] 55% | [11]; at 1.2 µM 1% | [11]; at 3.7 µM 33% | [11]; [17] 50% | [11]; at 11.0 µM 39% | [11]; at 33.0 µM 63% | [12]; at 1.2 µM -33% | [12]; at 3.7 µM -17% | [12]; at 11.0 µM -3% | [12]; at 33.0 µM 20% | [13]; at 1.2 µM 22% | [13]; at 3.7 µM 36% | [13]; at 11.0 µM 56% | [14]; at 1.2 µM -1% | [14]; at 3.7 µM 22% | [14]; at 11.0 µM 44% | [14]; at 33.0 µM 67% | [15]; [17] 41% | [16]; at 1.2 µM -3% | [16]; at 3.7 µM 15% | [16]; at 11.0 µM 34% | [16]; at 33.0 µM 65%
active: [1]; at 100.0 µM 79% | [3]; at 100.0 µM 76% | [4]; at 100.0 µM 95% | [5]; at 50.0 µM 83% | [5]; at 100.0 µM 79% | [6]; at 100.0 µM 85% | [7]; at 33.0 µM 82% | [7]; at 100.0 µM 93% | [8]; at 50.0 µM 78.2% | [9]; at 33.0 µM 70% | [9]; at 100.0 µM 79% | [10]; at 50.0 µM 73.3% | [11]; [18] 81% | [11]; at 50.0 µM 80.7% | [11]; at 100.0 µM 94% | [12]; at 100.0 µM 74% | [13]; at 33.0 µM 76% | [13]; at 100.0 µM 97% | [14]; at 100.0 µM 94% | [15]; [18] 80% | [15]; at 50.0 µM 73.5% | [16]; at 100.0 µM 92%

COc1cccc(C(NC2=NCCC=N2)c2cc3c(cc2O)OCO3)c1O (stereo unspecified)
inactive: [1]; at 1.2 µM -1% | [1]; at 3.7 µM 2% | [1]; at 11.0 µM 21% | [1]; at 33.0 µM 56% | [1]; at 100.0 µM 66% | [2]; at 1.2 µM -2% | [2]; at 3.7 µM -4% | [2]; at 11.0 µM 2% | [2]; at 33.0 µM 5% | [2]; at 100.0 µM 8% | [3]; at 1.2 µM -9% | [3]; at 3.7 µM -9% | [3]; at 11.0 µM -4% | [3]; at 33.0 µM 6% | [3]; at 100.0 µM 9% | [4]; at 1.2 µM -1% | [4]; at 3.7 µM -5% | [4]; at 11.0 µM 12% | [4]; at 33.0 µM -22% | [4]; at 100.0 µM 10% | [5]; at 1.2 µM -1% | [5]; at 3.7 µM -1% | [5]; [17] -11% | [5]; at 11.0 µM -36% | [5]; at 33.0 µM 26% | [5]; at 50.0 µM 41.8% | [5]; at 100.0 µM 39% | [6]; at 1.2 µM 1% | [6]; at 3.7 µM -3% | [6]; [17] -20% | [6]; at 11.0 µM 7% | [6]; at 33.0 µM 15% | [6]; [18] 61% | [6]; at 50.0 µM 23.6% | [6]; at 100.0 µM 22% | [7]; at 1.2 µM 6% | [7]; at 3.7 µM 5% | [7]; at 11.0 µM 8% | [7]; at 33.0 µM 12% | [7]; at 100.0 µM 29% | [8]; [17] -47% | [9]; at 1.2 µM -2% | [9]; at 3.7 µM -8% | [9]; at 11.0 µM -1% | [9]; at 33.0 µM 4% | [9]; at 100.0 µM 21% | [10]; [17] 26% | [10]; [18] 13% | [10]; at 50.0 µM 44.6% | [11]; at 1.2 µM -9% | [11]; at 3.7 µM -3% | [11]; [17] -57% | [11]; at 11.0 µM -3% | [11]; at 33.0 µM -1% | [11]; at 50.0 µM 37.5% | [11]; at 100.0 µM 5% | [12]; at 1.2 µM 0% | [12]; at 3.7 µM 1% | [12]; at 11.0 µM 5% | [12]; at 33.0 µM 18% | [12]; at 100.0 µM 25% | [13]; at 1.2 µM -4% | [13]; at 3.7 µM -3% | [13]; at 11.0 µM 2% | [13]; at 33.0 µM 3% | [13]; at 100.0 µM 4% | [14]; at 1.2 µM 4% | [14]; at 3.7 µM 6% | [14]; at 11.0 µM 21% | [14]; at 33.0 µM 46% | [14]; at 100.0 µM 57% | [15]; [17] -31% | [15]; at 50.0 µM 49.2% | [16]; at 1.2 µM -2% | [16]; at 3.7 µM 0% | [16]; at 11.0 µM 9% | [16]; at 33.0 µM 23% | [16]; at 100.0 µM 56%
active: [5]; [18] 72% | [8]; [18] 77% | [8]; at 50.0 µM 72.3% | [11]; [18] 73% | [15]; [18] 72%
